# From PubChem
# Rows were chosen to be rich in hits. Some 9.2% of all compounds tested hit in one or more screens of this group.
# HPGD inh: blocks human HPGD enzyme activity | P15428 | purified HPGD, NADH fluorescence kinetic, PGE2 substrate | Potency, µM, inactives show at the highest dose activity change, negative = inhibition, hits mostly inhibitors | hit rate 4.3% among 150,000 | AID 894; further: on the % scale 0 is the no-effect control and ±100 the full control effect
# Target sequence (P15428 whole entry, looked up): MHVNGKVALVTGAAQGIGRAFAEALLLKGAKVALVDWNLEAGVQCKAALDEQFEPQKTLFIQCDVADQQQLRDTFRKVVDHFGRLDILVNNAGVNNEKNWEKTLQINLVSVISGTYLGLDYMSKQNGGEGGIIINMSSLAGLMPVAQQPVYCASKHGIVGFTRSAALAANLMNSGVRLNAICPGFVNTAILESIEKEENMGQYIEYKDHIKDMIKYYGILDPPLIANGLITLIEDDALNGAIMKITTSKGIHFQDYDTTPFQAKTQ
#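 NADH formation kinetics: reaction with 30 uM PGE2 and 1 mM NAD+ (final), 20 nM enzyme, Tris-HCl pH 8 with Tween 20, after 15 min compound preincubation at room temperature. Fluorescence change, last versus first of five reads.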
# ALDH1A1 block: ALDH1A1 (human) enzyme inhibition; AID 1030; Potency, µM (series often up to 75.3 µM), for inactives: at the top dose activity, negative = inhibition, actives largely listed as inhibitors; P00352; Purified ALDH1A1, NADH fluorescence, propionaldehyde substrate; hit rate 7.3% among 220,000;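 further: plate controls were no enzyme wells and a reference inhibitor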
# Target sequence (P00352 whole entry, looked up): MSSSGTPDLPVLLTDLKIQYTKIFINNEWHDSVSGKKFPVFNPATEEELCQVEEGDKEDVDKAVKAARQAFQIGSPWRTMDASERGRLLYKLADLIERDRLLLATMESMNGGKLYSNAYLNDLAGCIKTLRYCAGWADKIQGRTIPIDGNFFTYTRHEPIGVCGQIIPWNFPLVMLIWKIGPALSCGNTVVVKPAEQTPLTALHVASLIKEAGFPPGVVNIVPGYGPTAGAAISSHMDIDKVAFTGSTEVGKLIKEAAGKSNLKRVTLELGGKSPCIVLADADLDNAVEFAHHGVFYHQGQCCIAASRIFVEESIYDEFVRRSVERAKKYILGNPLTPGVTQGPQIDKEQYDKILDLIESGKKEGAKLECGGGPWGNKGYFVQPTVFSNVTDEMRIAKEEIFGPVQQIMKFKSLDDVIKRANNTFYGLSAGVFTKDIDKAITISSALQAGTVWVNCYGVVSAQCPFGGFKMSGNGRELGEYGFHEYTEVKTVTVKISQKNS
# HttQ103 aggreg: inhibitors of mutant huntingtin aggregate formation in PC12 cells; PC12 HttQ103-GFP aggregates, Acumen cytometry, 40 h; Potency, µM (series often up to 46.1 µM), for inactives: at the top dose activity change, negative = inhibition, most hits filed as inhibitors; hit rate 1.1% among 220,000; active means well fitted curve in the direction sought with a large enough effect; inconclusive means small, poorly fitted or top-dose-only effect, or another doubt; inactive means no such curve, though single readings can be large; an effect the other way counts as inactive or inconclusive; further: on the % scale 0 is the no-effect control and ±100 the full control effect; nearly all actives have a fitted effect of over 60% in size
#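 Using laser scanning cytometry, GFP-positive aggregates were counted after lysis of PC12 cells induced with 100 nM tebufenozide to express HTT exon 1 Q103–GFP. Compounds were tested in titration.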
# Lamin A splicing: changes lamin A minigene splicing in HeLa cells | hit rate 0.01% among 200,000 | AID 1487 | Potency, µM (series often up to 46.1 µM), for inactives: top-dose ratio change, negative = inhibition, most hits filed as inhibitors | HeLa LMNA splicing GFP/RFP minigene ratio, 48 h; active means well fitted inhibition curve with a large enough effect in the signal ratio, with a control signal flat, not every such curve was filed as active; inconclusive means small, poorly fitted or top-dose-only effect, or effect the other way, or a change in a side signal; the % refers to the signal ratio; further: on the % scale 0 is the no-effect control and ±100 the full control effect
#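 S3 HeLa cells stably expressing lamin A-EGFP splicing minigene plus DsRed2, 600 cells/well, 48 h compound exposure at 37C. Laser-scanning cytometry; analysed as GFP (500-530 nm)/RFP (575-640 nm) total intensity ratio; 0.5% DMSO vehicle.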
# KDM4E inh: inhibitors of human JMJD2E histone demethylase; hit rate 1.6% among 230,000; JMJD2E catalytic domain, FDH-coupled NADH fluorescence (FDH is formaldehyde dehydrogenase); Potency, µM (titrated, usually from 57.1 µM), inactives show at the highest dose activity change, negative = inhibition, most hits filed as inhibitors; B2RXH2;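 further: 0% = wells with enzyme and -100% = buffer wells without enzyme; nearly all actives have a fitted effect of over 50% in size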
# HTT ATP protect: Huntington cell model cytoprotection by ATP luminescence. PC12 HTT-Q103 induced, cytoprotection, ATP luminescence, 40 h. Potency, µM (doses to about 56.4 µM), inactives show cytoprotection (ATP increase), actives largely listed as activators. hit rate 0.14% among 230,000. AID 1471; active means well fitted curve in the direction sought with a large enough effect; inconclusive means small, poorly fitted or top-dose-only effect, or another doubt; inactive means no such curve, though single readings can be large; an effect the other way counts as inactive or inconclusive; further: % of control where 0% means no effect; nearly all actives have a fitted effect of over 45% in size
#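 Rat PC12, Q103 Htt exon1-GFP fusion, ecdysone promoter; tebufenozide inducer 100 nM final; compound titration; qHTS, 1500 cells/well; ATPlite luminescent read.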
# Starred values were filed as active, the others as inactive; u = inconclusive; x = not tested or not shown; [ ] = dose if it differs, or a comment. Unless noted, the call rests on the fitted dose curve; in most records, active means well fitted inhibition curve with a large enough effect (not every such curve was filed as active); inconclusive means small, poorly fitted or top-dose-only effect, or another doubt; inactive means no such curve, though single readings can be large or run the other way. Potency means the concentration at half of the fitted maximal effect.
SMILES,HPGD inh,ALDH1A1 block,HttQ103 aggreg,Lamin A splicing,KDM4E inh,HTT ATP protect
COc1cc(C)nc2nc(SCc3ccccc3)nn12,-21%,14µM*,-20%,-3%,-4%,11%
COc1ccc(C2=NN(CN3C(=O)C(=O)c4ccccc43)C(c3ccc(OC)cc3)C2)cc1 (centres undefined),-23%,0.11µM*,-6%,u,-4%,x
CCn1c(C)cc(=S)c2ccccc21,-5%,4µM*,u,-10%,u,-9%
Cc1csc(SCC(=O)Nc2cccc(S(=O)(=O)N3CCCC3)c2)n1,-1%,25µM*,4%,-12%,2%,-1%
CCOC(=O)CCSc1nc(C)c2ccccc2n1,-18%,6%,-11%,-4%,u,10%[0.074 µM]
Nc1nc(SCc2ccccc2)[nH]c(=O)c1-c1ccccc1,-9%,14µM*,u,-18%,-21%,-3%
CC(C)[C@H](O)C1=CCCCC1=O,-1%,5%,x,x,-2%,1%
COc1ccccc1/C=C\C(=O)NCC(=O)N/N=C(\C)Cc1ccccc1,x,x,7%[9.22 µM],x,u,22%[10 µM]
Cc1c(NC(=O)C2CCCNC2=O)c(=O)n(-c2ccccc2)n1C (centres undefined),-10%,-21%,6%,-3%,-16%,-3%
Cc1ccc(OCCNS(=O)(=O)c2ccc(N3CCCC3=O)cc2)cc1,-7%,-3%,11µM*,u,10%,18%[10 µM]
Cc1nc2nc(-c3cccnc3)[nH]n2c(=O)c1C,-3%,18µM*,-3%[9.22 µM],-1%,11%,-14%
O=C(Nc1ccccc1)O/N=C/c1ccccc1Cl,40µM*,u,21%,6%,0%,3%[10 µM]
CCOCC(=O)NCc1ccc2c(c1)OCO2,13µM*,3%,-1%,1%,-5%,-5%
O=C(Oc1ccccc1)N1CCC2(CC1)CCN(c1cccc(-c3ccccc3)c1)CC2,-2%,u,x,x,x,u
O=C(O)c1cc(-c2ccncc2)nc2ccccc12,-8%,-11%[13.5 µM],x,x,x,-11%[10 µM]
COc1cccc2sc(N(Cc3cccnc3)C(=O)c3ccc(S(=O)(=O)N(C)C)cc3)nc12,x,x,x,3%[46 µM],x,x
Cc1ccc(-c2csc(NC(=O)C3CCN(S(=O)(=O)c4cccs4)CC3)n2)cc1,-1%,0%,u,u,7%,7%[10 µM]
O=C1CC(SCc2nc3ccccc3[nH]2)C(=O)N1c1cccc(Cl)c1 (centres undefined),-19%,11µM*,-1%[9.22 µM],30%,u,-1%
CCC/C=C(\CCC)C(NS(=O)(=O)c1cccs1)c1ccc(C(=O)OC)cc1 (centres undefined),-11%,-14%,x,x,2%,u
O=C(CCN1CCCCCC1)c1ccccc1,-8%,6.3µM*,-18%,-6%,0%,4%[1.9 µM]
O=C(CSc1ncn[nH]1)Nc1ccc(S(=O)(=O)N2CCCC2)cc1,-2%,3%,-7%,16%,5%,0%[10 µM]
CCOC(=O)C1CCN(C(=O)CSc2n[nH]c(-c3ccc(OC)cc3)n2)CC1,x,x,x,13%[46 µM],x,x
O=C(Oc1oc(-c2ccco2)nc1C=Nc1ccccc1)c1ccco1,2µM*,u,8%,11%,-1%,7%[1.9 µM]
O=C(Nc1ccc(Br)cn1)C1CCCN1S(=O)(=O)c1ccccc1 (centres undefined),-5%,u,-8%,14%[0.0737 µM],2%,-4%
O=C(CC1(O)C(=O)Nc2cc(Cl)cc(Cl)c21)c1ccncc1 (centres undefined),-12%,13µM*,5%,-15%,1%,-14%[10 µM]
SMILES,HPGD inh,ALDH1A1 block,HttQ103 aggreg,Lamin A splicing,KDM4E inh,HTT ATP protect
CC(=O)C1C(c2ccc(OC(F)F)cc2)NC(=O)NC1(O)C(F)(F)F (centres undefined),-1%,3%,-12%,6%,0%,-8%
Cc1ccc(-c2nnn(CC(=O)N(CC(=O)NCc3ccccc3)c3cccc(C)c3C)n2)o1,25µM*,10µM*,6%,-14%,-1%,13%[10 µM]
CC(Oc1ccc(-n2cnnn2)cc1)C(=O)O (centres undefined),x,15%,-1%,27%[46 µM],-4%,-50%
CC(C(=O)Nc1ccc2c(c1)OCCO2)N1CCN(C(=O)c2ccco2)CC1 (centres undefined),-5%,4%,u,11%,8%,-8%[10 µM]
O=C(CN1C(=O)C2CCCCC2C1=O)OCn1nnc2ccccc2c1=O (centres undefined),x,u,7%,-19%[46 µM],7%,0%[10 µM]
Clc1ccc(N=c2ssnc2Cl)nc1,x,-3%,-18%[9.22 µM],x,-6%,-35%[10 µM]
COC(=O)CN=Cc1c(C)[nH]n(-c2ccccc2)c1=O,x,-7%,15%,u,10%,-37%
CCN(CC)S(=O)(=O)c1ccc(Oc2cccc(C(C)=O)c2)nc1,-14%,14µM*,5.6µM*,u,13%,7%
CC(=O)NC1(c2ccc(F)cc2)CCN(C(=O)Nc2ccc(F)cc2F)CC1,-10%,7%,3.2µM*,4%,6%,-97%[10 µM]
Cc1cccc(NC(=O)c2cc(NC(=O)C3CCCCC3C(=O)O)ccc2N2CCCCC2)c1 (centres undefined),1%,18µM*,5%,-5%,-6%,-1%[0.074 µM]
CN1CCC(=NNC(=O)CSCc2ccccc2)CC1,-4%,25µM*,8%,5%,6%,-20%
CC(=O)c1cc(-c2ccccc2)n(CC(=O)NC2CCCCCC2)c1C,x,x,x,12%[46 µM],x,x
Cc1ccc(S(=O)(=O)/N=C2/C=C(Sc3ncn[nH]3)C(=O)c3ccccc32)cc1,0.89µM*,13µM*,3.2µM*,u,4µM*,-81%[10 µM]
CCCN1C(=O)/C(=C/c2ccc(C)o2)SC1=Nc1ccc(OC)cc1,25µM*,3.5µM*,16%,u,u,-3%
CCCN1C(=O)N(c2cccc(C)c2)C(C)(O)CC1(C)C (centres undefined),x,1%,-6%[9.22 µM],x,-2%,1%[10 µM]
O=c1[nH]nc(SCCS(=O)(=O)c2ccc(F)cc2)n1-c1ccccc1,x,2.8µM*,1%[9.22 µM],x,4%,15%[10 µM]
CCN(Cc1ccccc1)C(=O)c1ccc(CNS(=O)(=O)c2ccc(C)cc2)cc1,u,2µM*,2%,u,-2%,x
COC1=CC(=O)OC12CCCCC2,-10%,2%,7%,11%,-2%,-6%
O=C(OCC(=O)N1c2ccccc2Sc2ccccc21)C1CC(=O)N(Cc2ccco2)C1 (centres undefined),-12%,35µM*,-11%,-4%,0%,-6%[10 µM]
Cc1ccc(C)c(/C=C/C(=O)c2ccccc(=O)c2O)c1,-13%,-7%,-16%,u,22µM*,x
O=C(NCCCN1CCOCC1)C(=O)NCCc1ccccc1,x,0%,6%,-10%[46 µM],4%,-16%
COCn1c2ccccc2c2nnc(C(C)=O)nc21,x,-7%[13.5 µM],x,x,x,-2%[10 µM]
COc1ccc(NC(=S)NCc2ccco2)cc1,-28%,-1%,-24%,11%,5%,-9%
Cc1c(C(=O)N2CCC(C)CC2)c(S(=O)(=O)NCc2ccc(Br)cc2)c(C)n1C,x,x,x,-2%[46 µM],x,x
